Results on 7 compounds are retold here after PubChem BioAssay (NCATS).

Several values for one entry are separate records, joined by “and”; a condition that tells them apart may be missing. Identical values can stand only once. Inconclusive results are not listed. More than one record can exist for a structure, and the calls need not agree. Activity calls are given as the source filed them. Unless noted, the call rests on the fitted dose curve; in most records, active means well fitted curve in the direction sought with a large enough effect; inconclusive means small, poorly fitted or top-dose-only effect, or another doubt; inactive means no such curve, though single readings can be large; an effect the other way counts as inactive or inconclusive. Starred links: 1 amine or outer side, 2 acyl side, 3 side chain; linkers in the order of their positions; H or OH if unused. Positions of bridges follow the written chain, without caps; N, C: chain ends. Non-standard residues stand in square brackets, D forms with d. Residues, ends and D or L forms follow the SMILES beside them. *: point of attachment. X2 = NC1=C[C@@H](O)C[C@H]([C@H](N[*:1])C(=O)[*:2])N1; ΔAla(3-NHCONH2) = NC(=O)NC=C(N)C(=O)O; β3hOrn = NCCC[C@H](N)CC(=O)*; Dap = NC[C@H](N)C(=O)O

The target in assay [1] is Cytochrome P450 2C9 (Homo sapiens) (UniProt P11712). As to the kind of experiment: qHTS Assay for Inhibitors and Substrates of Cytochrome P450 2C9 (AID 883). Further: on the % scale 0 is the no-effect control and ±100 the full control effect; nearly all actives have a fitted effect of over 60% in size. The procedure, abridged: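 A luminogenic readout tracked human CYP2C9 (10nM) converting deoxyluciferin (100uM, at KM) in 25mM KPO4 during 60 min at 37C with regenerated NADPH. Values normalized to 57uM sulphaphenazole as complete inhibition.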

Assay [2] has as its target Cytochrome P450 3A4 (Homo sapiens) (UniProt P08684). The assay can be described thus: qHTS Assay for Inhibitors and Substrates of Cytochrome P450 3A4 (AID 884). Further: nearly all actives have a fitted effect of over 50% in size. Further: potency means the concentration at half of the fitted maximal effect. On activity change, negative = inhibition: on the % scale 0 is the no-effect control and ±100 the full control effect. The procedure, abridged:
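Luminescent readout of luciferin produced by CYP3A4 (20 nM) dealkylation of Luciferin-PPXE, 25 uM (its KM). NADPH-driven reaction ran 60 min at RT after 10 min compound preincubation; data scaled to 57 uM ketoconazole as 100% inhibition.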
For orientation: qHTS replaces the single test concentration by a dilution series.

Assay [3] has the same target. The assay can be described thus: qHTS Assay for Activators of Cytochrome P450 3A4 (AID 885). Further: nearly all actives have a fitted effect of over 65% in size. An outline of the steps:
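Using 20nM recombinant human CYP3A4 in potassium phosphate (200mM), substrate Luciferin-PPXE at 25uM, luminescent luciferin detection followed a 60-min RT NADPH reaction; data scaled to 57 uM ketoconazole.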

The target of assay [4] is Cytochrome P450 2D6 (Homo sapiens) (UniProt P10635). As to the kind of experiment: qHTS Assay for Inhibitors and Substrates of Cytochrome P450 2D6 (AID 891).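 Further: luciferin methyl ether substrate demethylated by CYP2D6 with NADPH regeneration; on the % scale 0 is the no-effect control and ±100 the full control effect; nearly all actives have a fitted effect of over 60% in size.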 An outline of the steps:
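Luminescent read-out of luciferin formed by 5 nM human CYP2D6 demethylating 30 uM Luciferin-ME EGE (Km level) over 60 min at room temperature after NADPH regeneration addition. Data normalized to full inhibition by 1.43 uM quinidine.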

The target of assay [5] is Cytochrome P450 2C19 (Homo sapiens) (UniProt P33261). The assay can be described thus: qHTS Assay for Inhibitors and Substrates of Cytochrome P450 2C19 (AID 899). Further: on the % scale 0 is the no-effect control and ±100 the full control effect; nearly all actives have a fitted effect of over 60% in size. The procedure, abridged:
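NADPH-dependent conversion of Luciferin-H EGE (10uM, at KM) by 5nM enzyme in 50mM KPO4, 60 min at 37C following 10 min compound preincubation. Stopped with luciferin detection buffer; luminescence read after 20 min.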

A short description of assay [6]: qHTS profiling of the MIPE4 collection as inhibitors of Plasmodium falciparum (3D7) proliferation (AID 743344; call rule not given here;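 further: scaled between DMSO vehicle wells and 0.29 µM artemisinin as full inhibition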). The following applies: P. falciparum 3D7 in erythrocytes, SYBR Green DNA fluorescence, 72 h; at 28.5 µM (top of the series). The procedure, abridged: (§1)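 Parasite DNA was quantified by SYBR Green I fluorescence (ex 485, em 535 nm) after overnight lysis in saponin/Triton buffer at room temperature. Cultures at 0.3% parasitemia and 2.5% hematocrit were first exposed to compound for 72 h at 37 C; signals were normalised to artemisinin (0.29 uM) and vehicle wells.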

A short description of assay [7]: qHTS profiling of the MIPE4 collection as inhibitors of Plasmodium falciparum (DD2) proliferation (AID 743345; call rule not given here). Conditions: P. falciparum Dd2 in erythrocytes, SYBR Green DNA, 72 h; at 28.5 µM (top of the series). An outline of the steps: as §1
A short description of assay [8]: qHTS profiling of the MIPE4 collection as inhibitors of Plasmodium falciparum (DD2) proliferation (Rep 2) (AID 743346; call rule not given here). The following applies: P. falciparum Dd2 in erythrocytes, SYBR Green DNA, 72 h; at 28.5 µM (top of the series). The procedure, abridged: as §1
Assay [9] can be described thus: qHTS profiling of the MIPE4 collection as inhibitors of Plasmodium falciparum (HB3) proliferation (AID 743347; call rule not given here;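 further: plate controls were DMSO vehicle wells for no effect and artemisinin wells for full effect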). The following applies: P. falciparum HB3 in erythrocytes, SYBR Green DNA, 72 h; at 28.5 µM (top of the series). The procedure, abridged:
as §1

Sequence of Cytochrome P450 2C9 (Homo sapiens) (P11712 whole entry, looked up): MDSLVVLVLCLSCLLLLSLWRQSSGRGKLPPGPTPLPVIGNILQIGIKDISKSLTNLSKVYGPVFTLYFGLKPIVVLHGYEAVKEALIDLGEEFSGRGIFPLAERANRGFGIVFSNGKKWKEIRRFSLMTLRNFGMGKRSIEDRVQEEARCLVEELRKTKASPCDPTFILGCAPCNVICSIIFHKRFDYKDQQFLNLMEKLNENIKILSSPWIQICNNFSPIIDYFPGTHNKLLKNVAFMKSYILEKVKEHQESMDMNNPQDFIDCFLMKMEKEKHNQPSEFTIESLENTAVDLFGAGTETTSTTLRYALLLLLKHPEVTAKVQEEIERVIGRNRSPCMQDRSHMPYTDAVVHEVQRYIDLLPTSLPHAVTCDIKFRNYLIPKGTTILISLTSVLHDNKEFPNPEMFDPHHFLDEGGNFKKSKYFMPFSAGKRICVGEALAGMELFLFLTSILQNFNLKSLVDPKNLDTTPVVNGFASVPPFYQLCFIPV
Sequence of Cytochrome P450 2D6 (Homo sapiens) (P10635 whole entry, looked up): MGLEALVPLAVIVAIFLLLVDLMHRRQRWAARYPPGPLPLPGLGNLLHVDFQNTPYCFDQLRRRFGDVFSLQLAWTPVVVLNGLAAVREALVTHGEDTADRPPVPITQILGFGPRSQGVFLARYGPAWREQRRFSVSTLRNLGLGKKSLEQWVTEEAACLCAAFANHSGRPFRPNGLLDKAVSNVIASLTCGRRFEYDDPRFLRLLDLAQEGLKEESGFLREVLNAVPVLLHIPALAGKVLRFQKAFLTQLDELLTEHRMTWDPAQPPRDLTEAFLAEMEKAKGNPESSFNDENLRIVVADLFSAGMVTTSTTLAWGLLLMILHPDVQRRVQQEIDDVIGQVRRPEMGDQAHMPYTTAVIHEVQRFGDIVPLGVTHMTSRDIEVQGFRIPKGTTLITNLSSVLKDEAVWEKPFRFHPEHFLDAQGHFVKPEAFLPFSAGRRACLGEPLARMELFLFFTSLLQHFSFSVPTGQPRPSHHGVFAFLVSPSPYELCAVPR
Sequence of Cytochrome P450 3A4 (Homo sapiens) (P08684 whole entry, looked up): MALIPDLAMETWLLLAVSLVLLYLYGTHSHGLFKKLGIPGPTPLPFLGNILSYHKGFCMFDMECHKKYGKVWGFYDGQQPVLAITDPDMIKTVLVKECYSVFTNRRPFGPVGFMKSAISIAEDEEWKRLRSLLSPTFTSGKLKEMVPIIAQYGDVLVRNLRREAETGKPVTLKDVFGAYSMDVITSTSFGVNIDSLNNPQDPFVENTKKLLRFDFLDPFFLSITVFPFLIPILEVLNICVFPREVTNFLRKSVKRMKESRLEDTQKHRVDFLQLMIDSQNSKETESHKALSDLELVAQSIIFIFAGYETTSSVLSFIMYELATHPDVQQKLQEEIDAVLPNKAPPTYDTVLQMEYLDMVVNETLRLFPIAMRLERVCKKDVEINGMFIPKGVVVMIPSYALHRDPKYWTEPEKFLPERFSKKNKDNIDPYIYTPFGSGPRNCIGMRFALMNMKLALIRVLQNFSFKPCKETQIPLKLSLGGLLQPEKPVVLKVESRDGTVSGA
Sequence of Cytochrome P450 2C19 (Homo sapiens) (P33261 whole entry, looked up): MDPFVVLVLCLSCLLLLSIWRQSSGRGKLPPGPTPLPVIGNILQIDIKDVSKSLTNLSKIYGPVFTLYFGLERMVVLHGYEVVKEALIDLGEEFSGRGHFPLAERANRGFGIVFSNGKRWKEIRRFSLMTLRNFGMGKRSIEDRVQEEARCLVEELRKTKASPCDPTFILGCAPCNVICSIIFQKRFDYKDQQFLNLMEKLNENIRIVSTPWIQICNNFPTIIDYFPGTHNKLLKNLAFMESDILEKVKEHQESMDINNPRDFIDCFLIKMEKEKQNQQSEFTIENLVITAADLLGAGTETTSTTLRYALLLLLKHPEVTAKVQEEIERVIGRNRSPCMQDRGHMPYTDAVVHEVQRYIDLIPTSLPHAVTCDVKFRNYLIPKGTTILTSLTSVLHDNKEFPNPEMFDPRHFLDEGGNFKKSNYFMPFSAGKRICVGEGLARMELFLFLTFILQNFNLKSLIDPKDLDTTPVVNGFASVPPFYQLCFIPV

In the case of `COC(=O)C1=C(C)N(Cc2ccccc2)C2=C(C(C)=O)C(c3ccccc3)[C@@](O)(C(=O)OC)C(=O)N2C1c1ccccc1` (stereo not given in full), the Potency result in assay [1], in assay [4] and in [5] was “inactive” throughout. The Potency in [2] is 3.98 µM (active). In addition, the activity change, negative = inhibition in assay [2] was -19% [at 11.4 µM] (inactive). In addition, in assay [3], the activity change, positive = activation was -79.4% [at 11.4 µM] (inactive).
For `C[C@H]1CC[C@H]2C(=O)N[C@H](Cc3ccccc3)C(=O)N2[C@@H]1c1ccccc1`, the Potency result in assay [1] is “inactive”. Besides, the Potency in assay [2] was 2.51 µM (active). The activity change, positive = activation in [3] is -99.1% [at 11.4 µM] (inactive).
For `C=C(C)C(=O)OCC1CN2C(CCC(C)C2c2ccc(Br)cc2)C(=O)O1` (stereo not given), the Potency result in [1], in assay [4] and in assay [5] was “inactive” in each case. Moreover, in [2], the Potency was 3.16 µM (active). In addition, the activity change, negative = inhibition in assay [2] is -21.6% [at 11.4 µM] (inactive). In addition, the activity change, positive = activation in assay [3] was -55% [at 11.4 µM] (inactive) and -73.8% [at 11.4 µM] (inactive).
As for `COc1ccc(/C=C/C(=O)c2ccc(OC)cc2O)cc1`, the Potency result in [1] and in [4] was “inactive” throughout. Also, in assay [2], the Potency is 3.16 µM (active). The activity change, positive = activation in assay [3] is -92.3% [at 11.4 µM] (inactive).
Compound `NCCC[C@H](N)CC(=O)N[C@H]1CNC(=O)[C@H]([C@H]2C[C@H](O)C=C(N)N2)NC(=O)C(=CNC(N)=O)NC(=O)[C@H](CO)NC(=O)[C@H](CO)NC1=O` (β3hOrn-[Dap]SS[ΔAla(3-NHCONH2)][X2]; lactam 1-C) showed a parasite growth, % of DMSO control in [6] of 96%. In [7], this compound gave a parasite growth remaining, % of DMSO control (lower = more inhibition) of 96%. Further, the parasite growth, % of control (lower = inhibition) in assay [8] worked out at 133%. Moreover, the growth, % of control in [9] stood at 100%.
In the case of `C=CCCC/C=C(/C)C(OCc1ccc(OC)cc1)C(CC/C=C(\C)C(N)=O)OC` (stereo not given), the Potency result in [1] is “inactive”. Also, in [2], the Potency is 3.98 µM (active). Besides, the activity change, positive = activation in assay [3] is -96.8% [at 11.4 µM] (inactive).
As to `C[C@H]1C[C@H]2C3CCC4=CC(=O)C=C[C@@]4(C)[C@@]3(Cl)[C@@H](O)CC2(C)[C@@]1(OC(=O)c1ccco1)C(=O)CCl` (stereo not given in full), in assay [6], the parasite growth, % of DMSO control stood at 5.13%. The parasite growth remaining, % of DMSO control (lower = more inhibition) in assay [7] amounted to 6.79%. For the same compound, the parasite growth, % of control (lower = inhibition) in [8] came to 16.7%. In assay [9], this compound had a growth, % of control of 5.44%.
